In all, about 33,000 sequences were measured (“E-score (-0.5 to 0.5)”: median about -0.056, highest 2% from about 0.38 on). This is one part of a sample in which the highest values are shown more often than they occur.
biological target: Stb4 (UniProt P50104); assay: PBM E-score (8-mer binding enrichment) (E-score (-0.5 to 0.5)); higher = stronger / more preferred TF binding; settings: protein concentration: 200 nM; construct: GST-DNA-binding domain
How it was run: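 Universal all-10-mer Agilent arrays, double-stranded by primer extension on fresh or once-stripped slides, were probed with about 100-200 nM GST-tagged yeast transcription factors made by PURExpress. Fluorescent anti-GST detected bound protein, and masliner normalised the scans. E-scores from the Universal PBM Analysis Suite were given to each ungapped eight-base word pooled with its reverse complement.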

Chain of UniProt P50104 (P50104 whole entry, the tested form may be a part): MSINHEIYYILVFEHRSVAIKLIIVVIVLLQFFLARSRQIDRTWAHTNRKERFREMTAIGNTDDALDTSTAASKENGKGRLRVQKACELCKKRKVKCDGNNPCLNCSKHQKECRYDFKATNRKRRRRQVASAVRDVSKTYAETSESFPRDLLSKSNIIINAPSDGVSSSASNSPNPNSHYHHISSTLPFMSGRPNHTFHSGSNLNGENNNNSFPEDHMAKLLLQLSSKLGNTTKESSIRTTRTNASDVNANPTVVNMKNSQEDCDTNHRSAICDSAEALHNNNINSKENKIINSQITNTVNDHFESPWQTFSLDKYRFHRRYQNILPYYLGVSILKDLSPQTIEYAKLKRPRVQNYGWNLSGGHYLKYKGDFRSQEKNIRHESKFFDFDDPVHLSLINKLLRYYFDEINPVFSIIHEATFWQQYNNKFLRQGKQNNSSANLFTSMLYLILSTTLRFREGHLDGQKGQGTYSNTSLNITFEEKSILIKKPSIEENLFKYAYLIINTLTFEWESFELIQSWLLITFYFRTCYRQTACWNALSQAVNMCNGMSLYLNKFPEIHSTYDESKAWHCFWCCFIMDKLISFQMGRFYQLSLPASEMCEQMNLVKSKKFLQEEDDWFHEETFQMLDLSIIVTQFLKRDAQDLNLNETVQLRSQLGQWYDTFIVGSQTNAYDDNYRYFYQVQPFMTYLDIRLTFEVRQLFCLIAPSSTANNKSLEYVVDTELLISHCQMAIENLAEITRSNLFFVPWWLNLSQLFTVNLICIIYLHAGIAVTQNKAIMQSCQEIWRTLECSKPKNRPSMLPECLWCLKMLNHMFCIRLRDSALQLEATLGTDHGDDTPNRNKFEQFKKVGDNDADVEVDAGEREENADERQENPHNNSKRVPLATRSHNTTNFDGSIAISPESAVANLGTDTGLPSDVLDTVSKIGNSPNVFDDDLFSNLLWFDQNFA

Sequence	PBM E-score
ATTCCGAG	0.472
TACCCGGA	0.415
CCCATAGC	-0.0731
ACCCGATG	0.399
CATACGGG	0.152
CGGGAAGC	0.299
TCCTAGGA	-0.093
GGCGGATA	0.374
ACTCCAGC	-0.253
ATTCGGCG	0.333
CCGAACTA	0.395
ATCTTCCG	0.436
ACGAATCC	0.009
CGGAACTA	0.449
CTGGAAAA	-0.00258
AGCCCGGA	0.361
AAATTGTG	-0.295
GTGACCAA	-0.203
ACAACGGC	0.108
AAGCAGCT	-0.0723
AAGCCATG	-0.117
ATACGGGA	0.237
CCCGTCGA	0.102
ATAAACCC	0.0851
AGCTCACA	-0.192

Sequence	PBM E-score
AATCCGAC	0.346
CAGGATAA	-0.12
GTCGTGAA	-0.19
GGTGCCCA	-0.147
AACGGGTC	0.156
GCCGAAGA	0.362
GGGTCACA	-0.0305
CCGGATAC	0.409
ACCGGCAA	0.229
GCGGTAAA	0.188
CCGAGCTA	0.424
GTGAGTTA	-0.211
CACGGCAA	0.199
AACCTCGG	0.452
CGACTTGA	-0.0925
TCTCCGCA	0.147
ATCCGGCG	0.368
CAATGTCC	0.00172
ATGCAGAG	-0.146
CTTTCCCA	-0.053
TAAGTTGA	-0.103
CCTCGGCC	0.313
GGGATCAC	-0.0541
ATAGCCGG	0.353
ACCTTCGG	0.404

Sequence	PBM E-score
ATTCACAA	-0.0973
CCTGAACC	-0.232
TAGCCGGA	0.384
GTACGGGA	0.222
GATTTTAC	0.0329
TATTCCAA	-0.113
GGGCATGA	-0.248
GATCCGGC	0.396
CTACGCCA	-0.271
CCCGGAGC	0.32
AGTTCTCG	0.0181
TTTCGAAA	-0.307
AGGAAACA	-0.0661
TGACTCAA	-0.149
AAAACCCA	-0.0723
ATCTTCGA	-0.171
GATGTGGC	-0.0114
ATACCAGC	-0.121
GCAACGAC	0.0391
CGAGTTGC	0.0987
CAGATCCC	0.00572
GGTTCGAA	-0.0143
AACCGAAT	0.325
AAAAGGAG	-0.0435
ACTCGGGC	0.263

Sequence	PBM E-score
TCTAGCAA	-0.0809
GTAGCCGA	0.4
AGCCGTAT	0.0974
AAAAGATT	-0.0765
CGGAAAAA	0.446
TATGCCGA	0.411
AGTTCATC	-0.107
ATCTCCGG	0.345
GCCCGACA	0.187
CTACGAAG	-0.247
ACCAAGGA	0.00373
CACCGCAA	0.0924
GTTTCGTA	0.128
AGCTCGTG	0.0631
GCTCGGAC	0.391
ACCAAGAA	-0.0301
CATCCGGA	0.406
CACCGGAC	0.215
CTGAGAGC	-0.138
AGCGAAAT	0.0212
GAACGGTC	0.148
AGGATGTA	-0.177
CACGGAGA	0.14
CGCTCGTC	-0.19
TATCGGCA	0.326

Sequence	PBM E-score
CAGAGGCC	-0.204
GTGATCTA	-0.0262
GGTTCCGA	0.468
TACGAAAA	-0.0536
GGATTCCA	0.13
AGCGGATA	0.386
GCGGCCGA	0.217
AATCCGCG	0.127
ATTTCCCA	-0.0128
CTATCCGA	0.469
AGTTCCGC	0.324
GTACGCCA	-0.109
ACGGATAA	0.416
CAGAGGCG	-0.0504
CGGATACA	0.433
GGCAGTGA	0.0105
CGGATCAA	0.401
CTTTCCAC	0.0376
CTATCCGC	0.396
GGGAGACA	0.146
GAACCGGC	0.262
ACACCCGA	0.445
GACAGATC	0.0617
ATCCTAGG	-0.0251
ACTCCCGC	0.234

Sequence	PBM E-score
CTAAAATC	-0.12
GAGCCGTA	0.191
ACTAGAAC	0.0472
AGGATGGA	0.0445
TAACCCGA	0.385
AACTCGGA	0.426
AGCCGATC	0.313
CCCTAAGG	-0.232
AATCATAA	-0.089
ACGCTGAG	-0.29
TATGCCAA	-0.209
CTCATCTA	-0.116
GCCGGAGA	0.192
AGTTTAAT	-0.111
CGATCAAA	0.0532
AAGCCGCA	0.167
ATGGATAC	0.0478
GCGGAAGC	0.336
AGGATACG	-0.23
ACTCCGGA	0.411
AGCTCGGC	0.412
TCGAAAAA	-0.00854
CCGAACAA	0.425
CAACTACG	-0.0502
ACCTCGGC	0.415

Sequence	PBM E-score
CATCTCGC	-0.0526
ACCGAGAT	0.407
ACCCGACC	0.382
TGTCGTAA	-0.215
CTCGAGTC	-0.0623
CCCAATGC	-0.17
ATTCATCC	0.202
CCGAGGCC	0.436
CACTCGAA	-0.267
CTTAGAAG	-0.29
AGGTGCTC	-0.148
TAAAACAA	-0.199
AACGAGAT	0.0091
AGACCTTG	-0.312
AGGTTCGA	-0.0841
AAGCTAGG	0.0266
AATGGAAA	0.0387
ACGCCGTA	-0.208
AACCGGAA	0.377
ACCCGGGC	0.326
CTCTGCCC	-0.215
ACGAATCG	0.0102
AGGACCGC	-0.0222
CATCCGAG	0.481
AGGTTCGG	0.403

Sequence	PBM E-score
TATTTTGA	-0.151
AATTTCCC	0.142
AGATCCGG	0.366
CCGCGATC	0.142
ATCGGCAC	0.34
AACTTCGC	-0.041
AGTGCCGG	0.301
CGTTCCCC	-0.014
AGGCGAAT	-0.189
AGATCGGG	0.28
CCCGCTTA	0.0362
AGTTAAAA	0.045
CAGAGTGA	-0.0625
CGTGGCAC	-0.178
AGGATCCG	0.395
ATGTGCAG	-0.166
CATCCGGC	0.397
CAGAGATA	-0.182
CCGAAAGA	0.388
GCACCATA	-0.021
GTTCGGCA	0.418
GTCGGGTA	0.445
CCGCTACA	0.109
TCATTGCA	-0.328
GGAGGATA	-0.0736

Sequence	PBM E-score
CTTCCGTC	0.341
CCCGAGGC	0.388
AATCTTGC	-0.0133
ACAAGAAC	0.101
GAACCGTA	0.0316
CATTCCGA	0.449
GACGGATC	0.265
CTTTCGTC	-0.0646
CCTATGAG	-0.227
CCAGGCTA	-0.289
GAGTACCC	0.0867
CTTAAAAA	-0.232
CGCGGAAA	0.316
GACCCGCC	0.0652
AGCTCGCA	-0.108
ACCCGAGG	0.427
CCGGAAAC	0.394
ACCCCCGA	0.317
CAGGCGAG	-0.294
GCCGGACA	0.154
CGAAAACA	0.123
TAATCGGA	0.324
CGAGAGTC	0.0872
AGGATCCC	0.0362
GCCGGAAC	0.428

Sequence	PBM E-score
CCACGGGA	0.223
GGAATCAC	0.244
GCTACCCC	-0.0436
GCTCGTAC	-0.0377
CCCCCGAC	0.175
GGGATAAC	0.0907
ATAACGCA	-0.0729
CGGAAAAC	0.37
ACGGGAAG	0.232
ACTCCGAA	0.385
ATTCGGCC	0.271
CCGAGCTC	0.435
GAGTCGCA	-0.21
GCCCGAGC	0.316
ATATAGCA	-0.202
GATCCGCC	0.273
ATATCCGC	0.389
GGGCCCGA	0.278
ACCCGTTA	0.269
CGGATCGC	0.361
AGCCCCTA	-0.139
CTTTCGGA	0.432
ACTCTAGG	-0.212
CTCGTAGA	-0.246
GCGAAATA	0.0947

Sequence	PBM E-score
ACGAACAG	-0.15
ACCTCGTA	0.0536
ACTCGGAA	0.47
ACATAGAG	-0.166
AAGGATAG	0.00922
GCGAGCGA	-0.0989
AGCATCCG	0.419
CTTCTTTA	-0.0675
ACACGAGA	-0.19
CCATTGGA	-0.213
CGGGTATC	0.404
CCGGCCGA	0.356
ATTTCCGG	0.426
CGTGCCAG	-0.186
TACGGAAA	0.322
AGCCATTA	0.0954
CACCCAAA	-0.0471
CAACCATA	-0.251
CGTCCGAG	0.257
GGATCGAA	0.214
CTTTGAGC	-0.151
TTCCGAAA	0.468
CTTCGGCC	0.218
CTCGGAGA	0.406
CGGATGGC	0.347

Sequence	PBM E-score
ACCTTCGA	-0.171
AGTTCCCC	0.138
CGTTGAGC	-0.0224
CGCAGGAA	-0.0189
CGCCGAAG	0.372
CCTGGCGA	-0.204
CAGCCGCG	0.151
CCAGCCGA	0.322
CATCCGCC	0.4
ACGACCGA	0.0769
GACCCGAA	0.428
CATCCCGC	0.122
AACACCGG	0.248
ATGGGCGC	-0.158
ATATCCGA	0.482
GAGGAGGA	-0.152
ACCGGGAA	0.335
AGAATTGA	-0.194
CGTGCTTA	-0.0565
CAATTGGA	-0.112
AACGACGT	-0.166
GGGAACTA	0.183
AAGAGTGG	-0.179
ACTCGGCA	0.428
AACATCCT	-0.0622

Sequence	PBM E-score
GTGTGAAC	0.0138
AATCGGGT	0.325
CCCGAAGA	0.403
ACCGAGTA	0.321
TCTTCGCA	-0.0992
GCGGAACA	0.335
GAAGTAGA	-0.0217
ACTCGGTA	0.322
AACAACTT	-0.165
AAAGGGGA	-0.22
GTAGCCAA	-0.025
ACGGAAGG	0.313
CCGTCGGA	0.397
AACCGAGT	0.305
CGTAAACA	0.055
AAAGGGTC	-0.0434
CGTATTGA	-0.271
ACCGAGTC	0.244
CGGGTAAA	0.424
CACTCGGA	0.422
AGGCTAAA	-0.163
GATCCCGA	0.417
AATCGGCT	0.344
AGATCGGA	0.438
ATTCGGAC	0.373

Sequence	PBM E-score
ATCATCCA	-0.121
CCGGGCCC	0.303
TGCCGGAA	0.419
CTCACTTC	-0.141
AAGTTCGC	-0.187
CTCCGCGC	0.168
ACAGACCT	0.00106
GTCAGGCA	-0.118
GTCTAAAA	-0.0585
AGGCCCGA	0.233
AATTCCGC	0.246
CGGGGCCA	0.22
GACCTTAA	-0.145
AACGTTCG	0.113
ACGACGCG	-0.0636
CTGACTGA	-0.239
AACCCGAC	0.324
ACTGATAC	0.0597
CATTTTGA	-0.162
